Reference: PubChem BioAssay AID588651 (The Scripps Research Institute Molecular Screening Center, 2011)
Values without a mark were called inactive. Active and inactive are the calls of the source. No stated cut-off is given here; in the data, active means inhibition above about 65%; inactive means the rest.

test system: Fam108b; assay: Fam108b inhibition by ABPP, late-stage follow-up, biochemical, gel-based ABPP, recombinant soluble Fam108b, HTS hits, complex proteome (AID 588651); conditions: FP-rhodamine labeling in proteome, at 20 µM, hits give high values;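 further: Fam108b spiked into mouse brain membrane proteome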

Row | SMILES | inhibition
1 | Cn1c(O)c(C=NNC(=O)c2cc3ccccc3cc2O)c2ccccc21 | 35%
2 | O=C(NC1CCCCC1)c1sc(=S)n2c1[nH]c(=O)c1ccccc12 | 0%
3 | CCc1ccc(S(=O)(=O)N=C2C=C(Sc3ncn[nH]3)C(=O)c3ccccc32)cc1 | 60%
4 | CCN(c1ccccc1)S(=O)(=O)c1ccc(NC(=O)c2nc(S(C)(=O)=O)ncc2Cl)cc1 | 0%
5 | COc1ccc2ccccc2c1C(O)c1nccn1C (centres undefined) | 0%
6 | O=c1cc(-c2ccc(O)c(-c3c(O)cc(O)c4c(=O)cc(-c5ccc(O)cc5)oc34)c2)oc2cc(O)cc(O)c12 | 95% (active)
7 | COc1cc2c(cc1NC(=O)Nc1ccccc1)oc1ccccc12 | 0%
8 | CCN(CC)S(=O)(=O)c1cc(NC(=O)COC(=O)c2sc3ccccc3c2Cl)ccc1C | 10%
9 | Cc1ccccc1NC1=C/C(=N\S(=O)(=O)c2cccs2)c2ccccc2C1=O | 0%
10 | Nc1cc2nsnc2cc1Br | 0%
11 | O=C(Nc1ccc(F)cc1)Nc1ccc(N2CCCC2)c(S(=O)(=O)Nc2ccccc2Cl)c1 | 95% (active)
12 | COc1cc2c(cc1NC(=S)Nc1cccc(C(F)(F)F)c1)oc1ccccc12 | 20%
13 | Clc1ccccc1C(c1ccccc1)(c1ccccc1)n1ccnc1 | 0%
14 | Cc1nc2scc(-c3ccccc3)c2c(=O)o1 | 80% (active)
15 | CCOc1cc(/C=C2\C(=O)N(c3nc(-c4ccc(Br)cc4)cs3)N=C2c2ccccc2)ccc1O | 70% (active)
16 | CCc1ccc(S(=O)(=O)/N=C2\C=C(Nc3cccc(C(=O)O)c3)C(=O)c3ccccc32)cc1 | 0%
17 | Cc1c(O)ccc(C=NNc2nc(-c3cccnc3)nc3ccccc23)c1O | 85% (active)

Row | SMILES | inhibition
18 | Cc1ccc(-c2csc3nc(C(C)C)oc(=O)c23)c(C)c1 | 90% (active)
19 | O=C1C(SCCO)=C(SCCO)C(=O)c2ccccc21 | 50%
20 | Cc1cc(NN=Cc2c(O)ccc3ccccc23)nc(-c2ccccc2O)n1 | 85% (active)
21 | CC1CCCCN1S(=O)(=O)c1ccc(C(=O)Nc2ccccc2-c2nc3ccccc3[nH]2)cc1 (centres undefined) | 50%
22 | O=C(Nc1ccc(-c2csc(Nc3ccccc3)n2)cc1)c1cc([N+](=O)[O-])cc(C(F)(F)F)c1 | 60%
23 | COc1ccc(/C=C2\SC(=S)N(CC(=O)OCC(=O)Nc3cc(Cl)cc(Cl)c3)C2=O)cc1 | 0%
24 | O=c1ccc2cc3c([nH]c4ccc(Br)cc43)oc-2c1O | 10%
25 | COc1cccc(C=NNc2nc(Nc3ccc([N+](=O)[O-])cc3)nc(N3CCCC3)n2)c1O | 65% (active)
26 | CCCCCCCCCCCCCCCC[n+]1ccc(C=NO)cc1 | 0%
27 | Cc1cc(C(C#N)c2ccc(Cl)cc2)c(Cl)cc1NC(=O)c1cc(I)cc(I)c1O (centres undefined) | 50%
28 | COc1cccc(-n2c(SCc3cc(=O)oc4cc(O)c(O)cc34)nc3ccccc3c2=O)c1 | 10%
29 | COc1ccc2oc(=O)c(-c3csc(Nc4cccc(O)c4)n3)cc2c1 | 0%
30 | Cc1nc2scc(-c3ccc(Cl)cc3)c2c(=O)o1 | 95% (active)
31 | Cn1c2ccccc2c2cc(C=NNC(=O)c3cc(O)ccc3O)ccc21 | 80% (active)
32 | Fc1ccc2nc(Nc3nc4cc5c(cc4s3)OCO5)sc2c1 | 0%
33 | Cc1cc(C)nc(SCc2ccc(C(=O)NN=Cc3cccc(O)c3O)cc2)n1 | 30%
34 | O=[N+]([O-])c1ccc(NN=Cc2ccccc2O)cc1 | 0%
